Screening results as filed in PubChem BioAssay.
TRPM1 prom inh: reduces MITF-dependent TRPM1 promoter luciferase signal. AID 488899. inhibition, % at 12.5 µM. SK-MEL-5 TRPM1 promoter luciferase, 24 h. 330,000 tested, 0.83% active;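 active means mean inhibition across replicates of 60% or more, whatever share of single replicates reaches that level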
TWEAK-Fn14 inh: blocks TWEAK-Fn14 interaction in a reporter cell assay | 360,000 tested, 2% active | inhibition, % at 10 µM | TWEAK-stimulated Fn14 reporter cells, luciferase luminescence, 8 h | AID 1159606; in the data active means inhibition above about 50%
LMP1 NFkB inh: Epstein-Barr LMP1 NF-kappaB reporter inhibition | LMP1-induced NF-kappaB luciferase reporter cells, luminescence | inhibition, % at 12.5 µM | 350,000 tested, 0.69% active; in the data active means inhibition above about 41%
Peg3 prom inh: reduces Peg3 promoter-driven luciferase expression in HeLa | HeLa PEG-Prom luciferase reporter, luminescence, overnight | inhibition, % at 20 µM | 360,000 tested, 1.7% active | AID 588405;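 active means inhibition of at least 50% at 20 µM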
Shn3 inh set2: Schnurri-3 reporter inhibition in Clone20 osteoblasts | Clone20 osteoblast Shn3 3'UTR firefly luciferase, 24 h | 360,000 tested, 0.52% active | inhibition, % at 12.5 µM;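 active means mean inhibition of at least 75% with every replicate also reaching 75%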
TROY NFkB inh: inhibitors of TROY-dependent NF-kB signaling; Q293 LMP1-TROYcd NF-kB luciferase reporter, 4 h; inhibition, % at 10 µM; 360,000 tested, 0.98% active; AID 1347056;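 active means compounds whose plate-normalised and pattern-corrected inhibition of the luciferase reporter signal at the single screening dose is 50% or more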
Numbers stand for hits. Sampled rows, rich in hits. Any-hit rate of the full collection: about 4.1%.

Screening CCCC(C)(C)C(=O)N1CCC1(C)C(=O)NS(=O)(=O)c1ccccc1Cl (stereo not drawn) returned TWEAK-Fn14 inh inactive, Peg3 prom inh inactive, Shn3 inh set2 inactive and TROY NFkB inh inactive.
For COc1cc(OC)c(OC)cc1CNC(=O)c1ccc(S(=O)(=O)N2CCCCC2)cc1 the results were TRPM1 prom inh inactive, TWEAK-Fn14 inh inactive, LMP1 NFkB inh inactive, Peg3 prom inh inactive, Shn3 inh set2 inactive and TROY NFkB inh inactive.
`CCN1C(=O)/C(=C/c2nc3ccccc3c(=O)n2-c2ccccc2)c2ccccc21` gave TRPM1 prom inh inactive, TWEAK-Fn14 inh 58.4, LMP1 NFkB inh inactive, Peg3 prom inh inactive, Shn3 inh set2 inactive and TROY NFkB inh inactive.
`COc1ccc(Cc2c(-c3ccco3)nc3ccc(Br)cn23)c(C)c1` gave TWEAK-Fn14 inh 57, Peg3 prom inh inactive, Shn3 inh set2 inactive and TROY NFkB inh inactive.
Screening O=C(Cn1nnc(-c2ccccc2)n1)N/N=C/c1cc([N+](=O)[O-])c(Cl)cc1Cl returned TRPM1 prom inh inactive, TWEAK-Fn14 inh inactive, LMP1 NFkB inh inactive, Peg3 prom inh 50, Shn3 inh set2 inactive and TROY NFkB inh inactive.
N=c1c2c(ncn1Cc1ccco1)Oc1ccc3ccccc3c1C2c1ccccc1 (stereo not drawn) was read as TRPM1 prom inh inactive, TWEAK-Fn14 inh inactive, LMP1 NFkB inh inactive, Peg3 prom inh 57, Shn3 inh set2 inactive and TROY NFkB inh inactive.
For CCN1CCN(Cc2ccc(NC(=O)c3cc(NC(=O)c4cncc(-c5cccs5)c4)cc(OC)c3)cc2C(F)(F)F)CC1 the results were TWEAK-Fn14 inh inactive, LMP1 NFkB inh inactive, Peg3 prom inh inactive, Shn3 inh set2 98 and TROY NFkB inh inactive.
Cc1c(Cl)ccc2c(C(=O)Nc3cc(C(C)(C)C)on3)cc(-c3ccccn3)nc12 was read as TRPM1 prom inh inactive, TWEAK-Fn14 inh inactive, LMP1 NFkB inh inactive, Peg3 prom inh inactive, Shn3 inh set2 inactive and TROY NFkB inh inactive.
`CCOC(=O)/C=C/C(=O)OCC(=O)Nc1cccc(Cl)c1Cl` gave TRPM1 prom inh inactive, TWEAK-Fn14 inh inactive, LMP1 NFkB inh inactive, Peg3 prom inh inactive, Shn3 inh set2 inactive and TROY NFkB inh inactive.
For O=[N+]([O-])c1ccc(C=Nc2ccc(Cl)c([N+](=O)[O-])c2)s1 the results were TRPM1 prom inh 71, TWEAK-Fn14 inh inactive, LMP1 NFkB inh inactive, Peg3 prom inh 81, Shn3 inh set2 inactive and TROY NFkB inh inactive.
`O=C(Nc1ncc([N+](=O)[O-])s1)c1cccc([N+](=O)[O-])c1` gave TRPM1 prom inh inactive, TWEAK-Fn14 inh 93, LMP1 NFkB inh inactive, Peg3 prom inh inactive, Shn3 inh set2 inactive and TROY NFkB inh inactive.
Screening COc1ccc(OC)c(/C=C/C(=O)N2C(=O)c3cccc(N)c3C2=O)c1 returned TRPM1 prom inh inactive, TWEAK-Fn14 inh 100, LMP1 NFkB inh inactive, Peg3 prom inh 64, Shn3 inh set2 92 and TROY NFkB inh inactive.
Screening COc1cc2c(cc1OC)C(c1ccc(-c3ccc(Cl)c(Cl)c3)o1)=NCC2 returned TRPM1 prom inh inactive, TWEAK-Fn14 inh 75, LMP1 NFkB inh inactive, Peg3 prom inh 85, Shn3 inh set2 inactive and TROY NFkB inh inactive.
CCOC(=O)C1(C)CCCN(C(=O)c2ccc3ccccc3c2)C1 (stereo not drawn) was read as TWEAK-Fn14 inh inactive, Peg3 prom inh inactive, Shn3 inh set2 inactive and TROY NFkB inh inactive.
Cc1cc(C(=O)COc2ccccc2C(N)=O)c(C)n1CC1CCCO1 (stereo not drawn) was read as TRPM1 prom inh inactive, TWEAK-Fn14 inh inactive, LMP1 NFkB inh inactive, Peg3 prom inh inactive, Shn3 inh set2 inactive and TROY NFkB inh inactive.
For CC1CC(=Cc2ccc([N+](=O)[O-])cc2)C(=O)O1 (stereo not drawn) the results were TRPM1 prom inh inactive, TWEAK-Fn14 inh inactive, LMP1 NFkB inh inactive, Peg3 prom inh inactive, Shn3 inh set2 inactive and TROY NFkB inh inactive.
CCOC(=O)CN1C(=O)SC(CC(=O)Nc2nccs2)C1=O (stereo not drawn) was read as TRPM1 prom inh inactive, TWEAK-Fn14 inh 67, LMP1 NFkB inh inactive, Peg3 prom inh inactive and Shn3 inh set2 inactive.
Cc1cc(C)c(NC(=O)CN2CCN(c3ccccn3)CC2)c(C)c1 was read as TRPM1 prom inh inactive, TWEAK-Fn14 inh inactive, LMP1 NFkB inh inactive, Peg3 prom inh inactive, Shn3 inh set2 inactive and TROY NFkB inh inactive.
For O=C(/C=C\c1ccco1)Nc1nc(-c2ccccc2)cs1 the results were TRPM1 prom inh inactive, TWEAK-Fn14 inh inactive, LMP1 NFkB inh inactive, Peg3 prom inh inactive, Shn3 inh set2 inactive and TROY NFkB inh inactive.
Cc1ccsc1C(=O)N/N=C/c1ccc2c(c1)OCO2 was read as TRPM1 prom inh inactive, TWEAK-Fn14 inh 55, LMP1 NFkB inh inactive, Peg3 prom inh inactive, Shn3 inh set2 inactive and TROY NFkB inh inactive.
For COCCn1c(=NC(=O)c2ccc(S(=O)(=O)N3CCc4ccccc4C3)cc2)sc2cc(S(N)(=O)=O)ccc21 the results were TRPM1 prom inh inactive, TWEAK-Fn14 inh inactive, LMP1 NFkB inh inactive, Peg3 prom inh inactive, Shn3 inh set2 inactive and TROY NFkB inh inactive.
`COc1ccccc1CNc1ncc(-c2ccc(F)cc2)n1C` gave TRPM1 prom inh inactive, TWEAK-Fn14 inh inactive, LMP1 NFkB inh inactive, Peg3 prom inh inactive, Shn3 inh set2 inactive and TROY NFkB inh inactive.
CC1CCN(C(=O)CSc2ccc(-c3cccnc3)nn2)CC1 was read as TRPM1 prom inh inactive, TWEAK-Fn14 inh inactive, LMP1 NFkB inh inactive, Peg3 prom inh inactive, Shn3 inh set2 inactive and TROY NFkB inh inactive.
COCCOC(=O)c1c(C)oc2ccc(O)c(CN3CCC(C)CC3)c12 (tested in a mixture with another compound) was read as TRPM1 prom inh inactive, TWEAK-Fn14 inh inactive, LMP1 NFkB inh inactive, Peg3 prom inh inactive, Shn3 inh set2 92.9 and TROY NFkB inh inactive.
Cc1ccc(NC(=O)c2cccc(Oc3ccc([N+](=O)[O-])cc3)c2)c(C(=O)O)c1 was read as TRPM1 prom inh inactive, TWEAK-Fn14 inh inactive, LMP1 NFkB inh inactive, Peg3 prom inh inactive, Shn3 inh set2 inactive and TROY NFkB inh inactive.
Screening COc1ccc(-n2nnnc2-c2ccccc2)cc1 returned TRPM1 prom inh inactive, TWEAK-Fn14 inh inactive, LMP1 NFkB inh inactive, Peg3 prom inh inactive, Shn3 inh set2 inactive and TROY NFkB inh inactive.
Screening O=C(CNCc1cccs1)Nc1ccc(OC(F)(F)F)cc1 returned TRPM1 prom inh inactive, TWEAK-Fn14 inh inactive, LMP1 NFkB inh inactive, Peg3 prom inh inactive, Shn3 inh set2 inactive and TROY NFkB inh inactive.
Screening COc1ccccc1N1CCN(C(=O)c2ccc3nc(-c4ccco4)c(-c4ccco4)nc3c2)CC1 returned TRPM1 prom inh inactive, TWEAK-Fn14 inh inactive, LMP1 NFkB inh inactive, Peg3 prom inh 52, Shn3 inh set2 inactive and TROY NFkB inh inactive.
For Cc1ccc(O)c(Cn2nnc3ccccc32)c1 the results were TRPM1 prom inh inactive, TWEAK-Fn14 inh inactive, LMP1 NFkB inh inactive, Peg3 prom inh inactive, Shn3 inh set2 inactive and TROY NFkB inh inactive.
O=C(Nc1cccnc1)C(Cc1ccccc1)n1cccc1 (stereo not drawn) was read as TRPM1 prom inh inactive, TWEAK-Fn14 inh inactive, LMP1 NFkB inh inactive, Peg3 prom inh inactive, Shn3 inh set2 inactive and TROY NFkB inh inactive.
`C[C@H](NCc1c[nH]c2ccccc12)c1ccccc1` gave TRPM1 prom inh inactive, TWEAK-Fn14 inh inactive, LMP1 NFkB inh 81, Peg3 prom inh inactive, Shn3 inh set2 inactive and TROY NFkB inh inactive.
Screening Cc1ccc2nc(SCC3CCCCO3)[nH]c2c1 (stereo not drawn) returned TRPM1 prom inh inactive, TWEAK-Fn14 inh 71.0, LMP1 NFkB inh inactive, Peg3 prom inh inactive and TROY NFkB inh inactive.
